Among the data in PubChem BioAssay AID1578 (Sanford-Burnham Center for Chemical Genomics, 2009) are inhibition values, retold here.

About 3,000 (1%) of roughly 290,000 compounds were called active. The sample holds actives, similar compounds and a random draw of the others, so the mix is not that of the screen. Rule as the data show it: active = inhibition mostly above about 36% (no sharp cut-off); inactive = mostly below about 34%.

The test can be described thus: inhibition of NOD1-driven NF-kB reporter – cell-based, luminescence, uHTS, primary screen (AID 1578).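 Also: HEK-293T reporter cells stimulated with the NOD1 agonist gamma-tri-DAP.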 The settings on record: NOD1-driven NF-kB luciferase reporter cells, at 4 µM, hits give high values.
`CC1CCN(S(=O)(=O)c2nnc(NC(=O)c3cccc([N+](=O)[O-])c3)s2)CC1`: the inhibition (usually the relative decrease from the control value, in per cent) was 30.9% (inactive).

Take `CC(C)C(=O)NC(=S)N1CCc2ccccc21`: the inhibition was -40.2% (inactive).

Consider `CCOC(=O)CCSc1nc(-c2ccccc2)cc(C(F)(F)F)n1`, for which the inhibition is -31.4% (inactive).

`COc1ccc(C)cc1NC(=O)CSc1nnc(COc2ccc(C)cc2)n1Cc1ccco1`: the inhibition was 28.5% (inactive).

In the case of `O=C(Nc1ccn(Cc2cccc3ccccc23)n1)c1cccnc1`, the inhibition is 7.1% (inactive).

With `CS(=O)(=O)N(CC(=O)NCCSCc1c(F)cccc1Cl)c1cccc([N+](=O)[O-])c1`, the inhibition is -2.1% (inactive).

`CCN1CCN(CC(O)COCCOc2ccc(Br)cc2)CC1` (configuration not stated): the inhibition was -19.1% (inactive).

Turning to `O=C(c1ccc(Br)cc1)C(CN1CCOCC1)c1ccccc1` (configuration not stated), the inhibition was 5.4% (inactive).

Regarding `COC(=O)CCC(=O)N(C)CC1CCCN(CCc2cccc(C(F)(F)F)c2)C1` (configuration not stated), the inhibition was 6.2% (inactive).

`Cc1ccc(N2CCC(N3CCN(C4CCCCC4)C(CCO)C3)CC2)cc1` (configuration not stated): the inhibition is -17.5% (inactive).

As for `Cc1ccccc1-n1c(=O)cc(NCc2ccc3c(c2)OCO3)[nH]c1=O`, the inhibition was -1.9% (inactive).

With `COc1ccc(N2CC(C(=O)N3CCN(C)CC3)CC2=O)cc1` (configuration not stated), the inhibition is 3.9% (inactive).

`O=C(O)c1ccc(-c2nc3ccccc3[nH]2)cc1`: the inhibition is -38.1% (inactive).

Regarding `COc1ccccc1C(=O)CSc1n[nH]c(N)n1`, the inhibition was 65.9% (active).

In the case of `COc1ccc(COc2cc(-c3cccc(OC)c3)nc3ccc(NC(=O)c4ccccc4)cc23)cc1`, the inhibition is 48.6% (inactive).

As for `C#CCNC(=O)/C=C/c1ccc(C)cc1`, the inhibition is -42.9% (inactive).

`O=C(CCCCn1c(=O)[nH]c2ccccc2c1=O)NCCC1=CCCCC1`: the inhibition was -3.1% (inactive).

In the case of `Cc1cc(C(=O)CSc2nc(N)cc(=O)[nH]2)c(C)n1-c1ccc(OC(F)F)cc1`, the inhibition was 45.3% (active).

Consider `CC(=O)Nc1cccc(NC(=O)CSc2nc3ccccc3o2)c1`, for which the inhibition was 43.3% (inactive).

As for `Nc1nc(Nc2ccccc2)nc2ccccc12`, the inhibition was -85.2% (inactive).

As to `COc1ccc(N(C)C(=O)c2cnc(N3CCN(c4ncccn4)CC3)c3ccccc23)cc1`, the inhibition was -20% (inactive).

Regarding `Cc1cc(-c2ccc(C)c(S(=O)(=O)NCCCN3CCN(c4ccccc4)CC3)c2)on1`, the inhibition is 17.3% (inactive).

With `CCOc1ccc(C(=O)NCc2ccncc2)cc1`, the inhibition was -14.8% (inactive).

As to `CN(C)S(=O)(=O)c1cccc(CSc2cccc[n+]2[O-])c1`, the inhibition was -15.4% (inactive).

Consider `Cc1ccc(S(=O)(=O)NCCC(=O)O)cc1`, for which the inhibition is -3.1% (inactive).

As to `Cc1nc(N2CCN(C(=O)CCC(=O)O)CC2)c2c(C)c(C)sc2n1`, the inhibition is -16.7% (inactive).

Take `CCc1oc2ccccc2c1C(=O)c1cc(Br)c(O)c(Br)c1`: the inhibition is 87.3% (active).

Regarding `O=C(Cc1ccccc1)NN1C(=O)C2C3C=CC(C3)[C@@H]2C1=O` (some centres not stated), the inhibition was -12.9% (inactive).

Turning to `COc1ccccc1OCc1ccc(C(=O)N2CCOCC2)o1`, the inhibition is -11% (inactive).

As to `CC(CC(=O)NCCc1ccc(F)cc1)c1ccccc1` (configuration not stated), the inhibition was -24.3% (inactive).

With `O=C(CCl)N(Cc1cccc([N+](=O)[O-])c1)c1cccc(Cl)c1`, the inhibition is 101% (active).

As for `NC(=O)COc1ccc(/C=N\NC(=O)c2ccc(-c3ccccc3)cc2)cc1`, the inhibition was 2.5% (inactive).

As for `COc1ccc(Cc2nc3ccc(C(=O)NC(C)c4cnn(C)c4)cc3o2)cc1` (configuration not stated), the inhibition is -4.3% (inactive).

As to `Cc1ccc2[nH]cc(/C=C/c3cc[n+](C)cc3)c2c1`, the inhibition was 4.2% (inactive).

For `O=C(Nc1cccc(Cl)c1)Nc1cccc(C(=O)O)c1`, the inhibition was -9.6% (inactive).

Consider `CCn1c(O)c(N=NC(=O)c2cccs2)c2ccccc21`, for which the inhibition is -38.2% (inactive).

Take `COc1ccccc1-n1cnc2sc(-c3ccccc3)cc2c1=O`: the inhibition is 30.1% (inactive).

For `CC(Sc1nc(N)c2c3c(sc2n1)CSC(C)(C)C3)C(=O)Nc1ccccc1` (configuration not stated), the inhibition is 66.5% (active).

`CCOC(=O)c1c(C)sc2c1N(C(C)=O)c1cc(Cl)ccc1S2`: the inhibition is 25.7% (inactive).

Consider `Cc1ccc(Sc2ccc(/C=N/O)cc2[N+](=O)[O-])cc1`, for which the inhibition is 54.4% (active).

On to `COc1cc(/C=C2\CCOC2=O)cc(OC)c1OC`, for which the inhibition is -9.9% (inactive).

Consider `CC(C)COC(=O)c1cccc2c1-c1ccccc1/C2=N\O`, for which the inhibition was 14.1% (inactive).

As for `COc1ccc(S(=O)(=O)n2c([N+](=O)[O-])cnc2C)cc1OC`, the inhibition was -2.3% (inactive).

For the molecule `COc1ccc(CN(C)C(=O)c2ccc(COc3ccccc3)cc2)c(OC)c1`, the inhibition is -11.1% (inactive).

With `CCOC(=O)C1CCN(CC(O)COCc2ccc(Cl)cc2)CC1` (configuration not stated), the inhibition was -12.3% (inactive).

For the molecule `Cc1[nH]c2ccccc2c(=O)c1C(=O)/C=C/c1ccccc1`, the inhibition was 79.7% (active).

Regarding `CC1(C)Cc2nc(N)c(=O)sc2C1`, the inhibition is 5.3% (inactive).

Regarding `CN(C)CC(CCCCC(CN(C)C)C(=O)c1ccccc1)C(=O)c1ccccc1` (configuration not stated), the inhibition is -4.1% (inactive).

As for `Cc1ccccc1NC(=O)c1ccc(Nc2c([N+](=O)[O-])cc([N+](=O)[O-])c3ccccc23)cc1`, the inhibition is 76.4% (active).

Turning to `CN(C)S(=O)(=O)N1CCC(Oc2ccc(C(=O)NC3CCCCC3)cc2)CC1`, the inhibition is -24.9% (inactive).

In the case of `CCC(=O)Nc1nc2ccccc2n1Cc1ccc(Cl)cc1`, the inhibition is 101% (active).

For `C/C(CC(=O)Nc1ccc2c(c1)OCCO2)=N\NC(=O)Cc1ccc(Cl)cc1`, the inhibition was -8.8% (inactive).

As to `CC(C)NC(=O)CN1C(=O)C(=O)c2ccccc21`, the inhibition was 15.8% (inactive).

For `Cc1ccc(S(=O)(=O)/N=C(/Nc2ccc3[nH]c(=O)[nH]c3c2)c2ccc(F)cc2)cc1`, the inhibition was 3.8% (inactive).

For `O=C1N=C(N2CCOCC2)S/C1=C\c1ccncc1`, the inhibition was -7.7% (inactive).

Turning to `Cc1ccc(N=Nc2c(N)[nH]n3c(=O)cc(C)nc23)cc1`, the inhibition was -20.5% (inactive).

For `CCNc1nc(NC(C)C)nc(Oc2ccc(/C=N/O)cc2)n1`, the inhibition was -10.5% (inactive).

With `CCC(SC1=NCCS1)C(=O)Nc1nnc(-c2ccccc2OC)s1` (configuration not stated), the inhibition is -17.6% (inactive).

With `CC(=O)c1ccc(C(=O)N2CCCC(CO)(Cc3ccccc3C)C2)s1` (configuration not stated), the inhibition was -39% (inactive).

For the molecule `COc1ccc(OCC(=O)Nc2ccc3c(c2)nc(CCN2CCCCC2)n3C)cc1`, the inhibition is -22.2% (inactive).

Consider `Cc1ccc(S(=O)(=O)C(C#N)c2nc3ccccc3nc2N2CCCCC2)cc1` (configuration not stated), for which the inhibition is -4.7% (inactive).

As for `CC(C)(C)n1cnc2cc(NS(=O)(=O)c3ccc(Br)cc3)ccc21`, the inhibition was 7.7% (inactive).

Turning to `Cc1ccccc1NS(=O)(=O)c1ccc(OCC(=O)NCc2ccco2)cc1`, the inhibition was -20.7% (inactive).

For the molecule `COc1ccc(-n2ncc3c(N4CCCCC4)ncnc32)cc1`, the inhibition is 87% (active).

On to `COc1ccc(CCn2ccc(O)c(Cc3ccc(Cl)cc3Cl)c2=O)cc1OC`, for which the inhibition is -2.8% (inactive).

On to `COc1cc(NC(=O)CN2CCCCC2)c(C)cc1[N+](=O)[O-]`, for which the inhibition is -16.1% (inactive).

For `O=C(Cc1ccc(F)cc1)Nc1nccs1`, the inhibition is -24.2% (inactive).

`O=C(Nc1ccccc1C(=O)NCc1ccccc1)c1ccco1`: the inhibition is -14.6% (inactive).

In the case of `COc1cc(OC)cc(C(=O)Nc2ccc(S(=O)(=O)N3CCOCC3)cc2)c1`, the inhibition is -9.3% (inactive).

Take `Cc1cc(Sc2nnc(N)s2)c2ccccc2n1`: the inhibition was 53.2% (active).

`NS(=O)(=O)c1cccc(NC(=O)c2cc(=O)c3ccccc3o2)c1`: the inhibition was -9.2% (inactive).

`CN(c1ccccc1)S(=O)(=O)c1ccc(Cl)c(C(=O)Nc2ccc(N3CCOCC3)cc2)c1`: the inhibition is -13% (inactive).

For the molecule `O=C(CSc1cccc2cccnc12)OCC(=O)c1ccc(Br)cc1`, the inhibition was 3.3% (inactive).

For the molecule `Cc1cc(C(=O)CSc2n[nH]c(-c3ccccc3F)n2)c(C)n1Cc1cccs1`, the inhibition was 29.2% (inactive).

On to `Cn1c(=O)c2[nH]c(COc3ccc(C(C)(C)C)cc3)nc2n(C)c1=O`, for which the inhibition is 34.1% (active).

As to `COc1ccc(N(C(=O)c2ccco2)C(C(=O)NC2CCCC2)c2cccs2)cc1OC` (configuration not stated), the inhibition is 2.7% (inactive).

With `CN(C)c1oc(/C=C/c2cccs2)nc1S(=O)(=O)c1ccccc1`, the inhibition is 32.1% (inactive).

On to `O=C(C1=NNCC1c1ccccc1)C1OC1c1ccccc1` (configuration not stated), for which the inhibition was 15.8% (inactive).

Regarding `COCCNC(=O)/C(C#N)=C/C=C/c1ccccc1[N+](=O)[O-]`, the inhibition was 76.2% (active).

Regarding `Cc1cc2oc(=O)cc(Cn3ccnc3)c2cc1Cl`, the inhibition is 0.9% (inactive).

Turning to `COc1ccc(/C=C2\SC(=O)N(CCNC(=O)Cc3coc4cc(C)ccc34)C2=O)cc1OC`, the inhibition was -2.7% (inactive).

As for `CNc1ccc(/C=C2\CSc3ccccc3C2=O)cc1[N+](=O)[O-]`, the inhibition was 73.4% (active).

As to `CNC(=S)N/N=C/c1c(C)c(C(=O)c2ccc(F)cc2)n2ccccc12`, the inhibition was 0.6% (inactive).

With `Cc1cc(C)n(-c2nc3ccccc3c(=O)n2OCC#N)n1`, the inhibition was 109% (active).

On to `C=CCNC(=S)N1CCN(c2ccc([N+](=O)[O-])cc2)CC1`, for which the inhibition was 4.7% (inactive).

For `COc1cc(C(=O)NCCCc2nc3ccccc3n2Cc2cc(C)ccc2C)cc(OC)c1OC`, the inhibition was 68.1% (active).

As to `Cc1cc(-c2ccc(C)c(S(=O)(=O)NCc3ccc(OC(C)C)cc3)c2)on1`, the inhibition is -14.2% (inactive).

`O=[N+]([O-])c1ccc(/C=[N+](\[O-])[C@@H]2CCCC[C@@H]2/[N+]([O-])=C/c2ccc([N+](=O)[O-])o2)o1`: the inhibition is -2% (inactive).

For `CC(Oc1ccc(Cl)cc1Cl)c1nc(-c2ccc(NC(=O)c3ccncc3)cc2)no1` (configuration not stated), the inhibition was 42.3% (active).

Regarding `COCC(=O)N(Cc1cc2cc(OC)ccc2[nH]c1=O)c1ccc(C)cc1`, the inhibition was -12.1% (inactive).

For `O=S(=O)(/N=C(\Sc1ccc(Cl)cc1)c1ccccc1)c1ccccc1`, the inhibition is 3.3% (inactive).

In the case of `COc1cc(Br)c(CN2CCCN(C)CC2)cc1OC`, the inhibition was -24.3% (inactive).

Take `Cc1ccc(C2=NNC3(CCOC(C)(C)C3)S2)cc1` (configuration not stated): the inhibition was 74.5% (active).

In the case of `Cc1cc(C)c2c(N)c(C(=O)Nc3nccs3)sc2n1`, the inhibition is 34.4% (inactive).

Take `Cc1oc(-c2cccc(F)c2)nc1CN1CCCCC1CCn1cccn1` (configuration not stated): the inhibition is -32% (inactive).

For the molecule `CN1CCN(CCCNC(=O)Cn2nc(-c3ccccc3)ccc2=O)CC1`, the inhibition was -20.1% (inactive).

Consider `Cc1nc2sc(C(c3ccc(F)cc3)N3CCOCC3)c(O)n2n1` (configuration not stated), for which the inhibition is 0.4% (inactive).
